According to publication PMC5540273 (PLoS ONE, 2017):

Legend:
Details in all cases: concentration: 1 μM, replicates: in singlicate; n = 1
[1] = tested on: RPS6KA4(Kin.Dom.1-N-terminal)
[2] = tested on: RPS6KA4(Kin.Dom.2-C-terminal)
[3] = tested on: RPS6KA5(Kin.Dom.1-N-terminal)
[4] = tested on: RPS6KA5(Kin.Dom.2-C-terminal)
[5] = tested on: T1, RSK1(Kin.Dom.1-N-terminal)
T1 construct: gene RPS6KA1

[6] = tested on: T2, RSK1(Kin.Dom.2-C-terminal)
T2 construct: gene RPS6KA1

[7] = tested on: T3, RSK2(Kin.Dom.1-N-terminal)
T3 construct: gene RPS6KA3

[8] = tested on: T4, RSK2(Kin.Dom.2-C-terminal)
T4 construct: gene RPS6KA3

[9] = tested on: T5, RSK3(Kin.Dom.1-N-terminal)
T5 construct: gene RPS6KA2

[10] = tested on: T6, RSK3(Kin.Dom.2-C-terminal)
T6 construct: gene RPS6KA2

[11] = tested on: T7, RSK4(Kin.Dom.1-N-terminal)
T7 construct: gene RPS6KA6

[12] = tested on: T8, RSK4(Kin.Dom.2-C-terminal)
T8 construct: gene RPS6KA6

S6K1 = tested on: S6K1
SBK1 = tested on: SBK1
SGK2 = tested on: SGK2
SGK3 = tested on: SGK3
SGK = tested on: SGK
SIK2 = tested on: SIK2
SIK = tested on: SIK
SLK = tested on: SLK
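Also: KINOMEscan kinase panel screen.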

Row | Compound | %Inh [1] [%] | %Inh [2] [%] | %Inh [3] [%] | %Inh [4] [%] | %Inh [5] [%] | %Inh [6] [%] | %Inh [7] [%] | %Inh [8] [%] | %Inh [9] [%] | %Inh [10] [%] | %Inh [11] [%] | %Inh [12] [%] | %Inh (S6K1) [%] | %Inh (SBK1) [%] | %Inh (SGK2) [%] | %Inh (SGK3) [%] | %Inh (SGK) [%] | %Inh (SIK2) [%] | %Inh (SIK) [%] | %Inh (SLK) [%]
1 | CC(C)c1nc(-c2cccc(NS(=O)(=O)c3c(F)cccc3F)c2)c(-c2ccnc(Nc3ccc(N4CCOCC4)nc3)n2)s1.Cl [GSK1723980] | 0 | 0 | 0 | 0 | 83 | 1 | 15 | 0 | 27 | 0 | 0 | 19 | 29 | 20 | 0 | 15 | 34 | 90.8 | 99.4 | 73
2 | Cl.Cl.NC(CNC(=O)c1cc(Br)c(-c2ccnc3[nH]ccc23)s1)c1ccccc1 (stereo not drawn) [GSK1322949] | 37 | 62 | 37 | 33 | 10 | 26 | 37 | 22 | 14 | 14 | 0 | 16 | 39 | 51 | 16 | 66 | 46 | 6 | 4 | 20
3 | CN(C)CCOc1ccc(-c2cc(-c3ccc(Cl)c(O)c3)c(-c3ccncc3)[nH]2)cc1.Cl.Cl [SB-684387] | 0 | 23 | 0 | 33 | 10 | 23 | 3 | 8 | 4 | 0 | 0 | 25 | 6 | 12 | 10 | 20 | 24 | 27 | 4 | 98
4 | Nc1cccc(-c2ccc3c(N)n[nH]c3c2)c1 [GSK2193613] | 12 | 8 | 35 | 0 | 13 | 1 | 1 | 6 | 7 | 8 | 0 | 25 | 0 | 8 | 0 | 34 | 33 | 0 | 0 | 2
5 | Cc1ccc(O)cc1Nc1ccnc2ccc(C(C)(C)C)cc12 [GW856805] | 4 | 9 | 2 | 8 | 30 | 0 | 39 | 32 | 16 | 0 | 31 | 1 | 13 | 53 | 13 | 1 | 25 | 0 | 42 | 12
6 | NCCC(NC(=O)c1cc(Br)c(-c2ccnc3[nH]ccc23)s1)c1ccccc1.O=C(O)C(F)(F)F.O=C(O)C(F)(F)F (stereo not drawn) [GSK1307810] | 44 | 39 | 46 | 46 | 37 | 31 | 44 | 0 | 13 | 0 | 53 | 4 | 48 | 66 | 67 | 64 | 78 | 0 | 0 | 16
7 | COc1cc(Nc2ccnc3cc(-c4ccncc4)ccc23)cc(OC)c1OC.Cl [GW494610] | 8 | 0 | 22 | 0 | 0 | 0 | 5 | 20 | 1 | 0 | 19 | 0 | 17 | 100 | 5 | 2 | 19 | 74 | 91.5 | 49
8 | CCOc1nccc(-c2c(-c3ccc(F)cc3)ncn2C2CCNCC2)n1 [SB-249175] | 8 | 32 | 100 | 0 | 16 | 20 | 52 | 39 | 17 | 20 | 41 | 83 | 16 | 46 | 34 | 12 | 29 | 4 | 2 | 71
9 | CC(C)NCC(Cc1ccccc1)NC(=O)c1cc(Br)c(-c2ccnc3[nH]ccc23)s1.Cl.Cl (stereo not drawn) [GSK1383281] | 76 | 0 | 48 | 22 | 50 | 0 | 25 | 0 | 16 | 6 | 5 | 20 | 56 | 45 | 0 | 66 | 59 | 0 | 4 | 0
10 | O=C(O)C(F)(F)F.O=c1[nH]ccc2nc(N[C@@H]3CCNC3)nc(Nc3cc(Cl)cc(Cl)c3)c12 [GSK2188764] | 94.6 | 99.9 | 65 | 86 | 96.7 | 64 | 98.3 | 30 | 94.8 | 55 | 96.3 | 32 | 94.3 | 91.5 | 96.4 | 99.5 | 99.9 | 54 | 1 | 98.9
11 | CSc1ccc(NC2=C(c3ccc(Cl)cc3)C(=O)NC2=O)cc1 [SB-317658] | 28 | 0 | 2 | 30 | 6 | 0 | 11 | 0 | 0 | 0 | 5 | 0 | 0 | 29 | 0 | 0 | 0 | 9 | 25 | 8
12 | COc1ccc(C2=C(Nc3cccc(O)c3)C(=O)NC2=O)cc1 [SB-390766] | 0 | 0 | 2 | 0 | 32 | 0 | 24 | 96.4 | 3 | 21 | 0 | 20 | 17 | 8 | 11 | 9 | 0 | 0 | 0 | 27
13 | COc1cccc(-c2nc(-c3ccccc3)[nH]c2-c2ccncc2)c1 [SB-610250] | 2 | 0 | 7 | 41 | 19 | 7 | 12 | 26 | 11 | 0 | 0 | 63 | 19 | 9 | 40 | 0 | 31 | 0 | 1 | 6
14 | COc1cc(Nc2nccc(N3CCC(NS(=O)(=O)c4ccc(NC(C)=O)cc4)CC3)n2)cc(OC)c1OC [GSK1379825] | 0 | 0 | 27 | 0 | 0 | 0 | 5 | 24 | 11 | 2 | 0 | 3 | 0 | 14 | 15 | 0 | 9 | 61 | 0 | 48
15 | N#Cc1cnc2cc(-c3cnc(CNCCN4CCOCC4)s3)ccc2c1Nc1ccc(Oc2ccccc2)cc1 [GW664114] | 41 | 0 | 76 | 28 | 91.7 | 32 | 79 | 1 | 78 | 16 | 11 | 14 | 61 | 1 | 0 | 4 | 1 | 16 | 45 | 67
16 | c1ccc(Oc2ccc(Nc3ccnc4cc(-c5ccc(CN6CCCCC6)o5)ccc34)cc2)nc1 [GW567143] | 13 | 0 | 0 | 0 | 22 | 0 | 0 | 20 | 3 | 0 | 0 | 1 | 6 | 25 | 6 | 0 | 0 | 70 | 97.4 | 36
17 | COc1ccc(C)c(Nc2ccnc(Nc3ccc(-c4cnc[nH]4)cc3)n2)c1.Cl [GW784041] | 26 | 5 | 8 | 10 | 0 | 1 | 0 | 3 | 1 | 6 | 0 | 0 | 0 | 0 | 0 | 12 | 0 | 71 | 28 | 70
18 | N#CC1(c2cccc(C(=O)Nc3cccc(Oc4ccc5nc(NC(=O)C6CC6)sc5n4)c3)c2)CC1 | 0 | 2 | 0 | 0 | 0 | 25 | 15 | 1 | 25 | 21 | 11 | 10 | 0 | 0 | 0 | 0 | 0 | 0 | 31 | 39
